In PubChem BioAssay AID493201 (National Center for Advancing Translational Sciences (NCATS), 2011):
Inconclusive results are not listed. Where a call stands in place of a potency, no number is given. Calls of active or inactive are those of the source. The call rests on the fitted dose curve; in most records, active means well fitted activation curve with a large enough effect; inconclusive means small, poorly fitted or top-dose-only effect; inactive means no such curve, though single readings can be large or run the other way.

Assay: qHTS Assay for Identifying a Potential Treatment of Ataxia-Telangiectasia: Secondary assay (no NCS) hit validation;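 further: phosphorylated KAP1 signal as a proxy for ATM-like kinase activity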
Conditions: A-T patient fibroblasts, AlphaLISA, no DNA damage added, 90 min; series mostly up to 76.9 µM
Method in brief: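 Without NCS-induced DNA breaks, ATM-like activity scored as phospho-KAP1 AlphaLISA signal (pKAP1/total KAP1 bead pair) in ATM-null F2112 fibroblasts; compound series up to 76.7 uM final, 37C incubation, lysates read on AlphaScreen protocol.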
Potency means the concentration at half of the fitted maximal effect.

| SMILES | Potency |
| --- | --- |
| CCn1c(=NC(=O)CN2C(=O)CCC2=O)sc2c(OC)ccc(OC)c21 | 0.923 µM (active) |
| CCC(C)Nc1nc(N)c([N+](=O)[O-])c(NCCO)n1 (centres undefined) | inactive |
| COc1cccc(CNCc2ccc(OC)c3ccccc23)c1OC | inactive |
| COc1ccccc1Nc1nc(NCCCN(C)C)nc(N)c1[N+](=O)[O-] | 2.6 µM (active) |
| CCc1ccc(NC(=O)CNCc2ccc(OC)c(OC)c2)cc1 | inactive |
| Clc1cccc(Cl)c1CSc1nnc(-c2ccncc2)s1 | 41.2 µM (active) |
| COc1cccc(C2C(C(N)=O)=C(C)Nc3nc(CCCO)nn32)c1 (centres undefined) | inactive |
| Cc1ccc(NC(=O)Nc2cccnc2)cc1NC(=O)Nc1cccnc1 | inactive |
| COc1ccc2c(c1)c(N=NC(N)=S)c(O)n2CC(=O)c1ccccc1 | inactive |
| CC(=O)/C(N=Nc1nc2c([nH]1)c(=O)n(C)c(=O)n2C)=C(\C)O | inactive |
| C/C(CCC1CC(C)OC1=O)=N\NC(N)=S (centres undefined) | inactive |
| COC(=O)Cc1ccc(NC(=S)NCCSc2ccc(Cl)cc2)cc1 | inactive |
| COc1ccccc1OC(=O)Nc1ccc(Cl)cc1 | 3.28 µM (active) |
| CCc1ccc(C2c3[nH]c4ccccc4c3CCN2C(=O)c2cc[n+]([O-])cc2)cc1 (centres undefined) | inactive |
| CC(C)(CN1CCN(c2ccccc2)CC1)NS(=O)(=O)c1ccccc1 | inactive |
| C=CS(=O)(=O)c1sc(Cl)c(N2CCOCC2)c1[N+](=O)[O-] | inactive |
| CCCCN(c1nc2ccccc2nc1Cl)S(=O)(=O)c1ccc(C)cc1 | inactive |

| SMILES | Potency |
| --- | --- |
| CCOc1cc(/C=C/c2nc3ccccc3c(=O)[nH]2)ccc1O | inactive |
| CCN1C/C(=C/c2sccc2C)c2nc3ccccc3c(C(=O)O)c2C1 | 16.4 µM (active) |
| O=C(c1nn2c(C(F)(F)F)cc(-c3ccc(F)cc3)nc2c1Cl)N1CCOCC1 | inactive |
| CCn1c2ccccc2c2c3ncc4cccn4c3ccc21 | 36.8 µM (active) |
| O=C(CSc1nnc(CNC(=O)c2ccccc2)o1)NCCc1ccccc1 | inactive |
| CNC(=O)c1ccc(-c2sc3nc(N4CCOCC4)c4c(c3c2N)CC(C)(C)OC4)o1 | 29.2 µM (active) |
| CC12CCC(C(=O)NNc3ccc([N+](=O)[O-])cc3)(OC1=O)C2(C)C (centres undefined) | inactive |
| Cc1[nH]c2c(C)cccc2c1CN1CCC(CO)(Cc2ccccc2)CC1 | 1.84 µM (active) |
| CCN(CC)c1ccc2c(Cl)c(Br)c(=O)oc2c1 | inactive |
| CCn1nc(C)c(CNC(=O)c2cc(COc3ccc(F)cc3Cl)on2)c1C | inactive |
| CNC(=O)Cc1csc2ccc(C)cc12 | inactive |
| O=C1CN(C(=O)NCC(=O)N[C@H](C(=O)O)c2ccccc2)c2ccccc2N1 | inactive |
| CC(=O)c1sc2nc(C)c3c(c2c1N)CCCC3 | inactive |
| CC(C)CC(=O)Nc1c2c(nn1-c1cccc(Cl)c1)CS(=O)C2 (centres undefined) | 58.2 µM (active) |
| O=C(NC(=O)c1c(F)cccc1F)Nc1ccccc1SC(F)F | inactive |
| COc1ccc(N(CCC#N)C(=O)/C(C#N)=C\c2cccs2)cc1 | inactive |
| Cc1ccc2c(c1)sc(=NC(=O)C1CC1)n2C | inactive |
